Reference: the supplement of paper PMC11417369
Whole data set: some 25,000 sequences, median “ln(normalized median fluorescence intensity)” near 6.7, cut for the highest 2% near 10. This is one part of a sample in which the highest values are shown more often than they occur.

System: PfHDP1 homeodomain (GST-tagged)
Test: gcPBM binding intensity (ln(normalized median fluorescence intensity)); higher = stronger DNA binding
Method in brief: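 GST-tagged P. falciparum DNA-binding domains, expressed in E. coli (about 25 μg on average), were applied for 1 h to an Agilent 4 × 180k array of primer-extended double-stranded 36-bp intergenic genomic probes plus negative controls. The binding buffer was 1× PBS with 1% milk, 0.2 mg/ml BSA, 0.5% salmon testes DNA and 0.03% Triton X-100. Bound protein was detected with Alexa488 anti-GST antibody and scanned at 488 nm. Binding intensity is the highest Masliner-normalised natural-log median intensity across replicate spots of either probe orientation.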

Sequence	gcPBM binding intensity (ln)
ATAATACATATAGAAGGTACACTATTATTTTCCTGA [XGTACX_site903]	6.13
GGAAAAAATATATGCACACCCCCCAAAAAAAAAAAA [CACACA_site2222]	9.67
ATTAAAAAAATATAAACACACAAAAAAAAAATATAC [CACACA_site1100]	7.06
GCTTTTGTCATGTGCACACACGTATATATTATATAT [CACACA_site6146]	11.5
ATAGAAATATTATATTGTACGAACAGTTATTAACAA [XGTACX_site2137]	6.56
AAAAAAATATATATATATATATATATATTATATATG [GTGCAC_negctrl_site654]	6.87
GCTTGTACATTTTTAAAAAATGACTTCGAAAGGAAT [CACACA_negctrl_site453]	7.01
TATTATTTACTTATTGCACACATATAAAATATATTT [CACACA_site9017]	10.2
TATATGTATAGAAAATGTACATATAAATATATATAT [XGTACX_site3420]	7.94
TATGTCAATTTTCATACATGCGCATAATCTTTATTT [TGCATGCA_site807]	7.53
AAAAAAAAAATATACACACACATATATATATATATA [CACACA_site3404]	9.35
CTTAAAAACAAAAATGCACACATAATAAGCATATGT [CACACA_site9149]	9.58
GCAAGGTCCACACTGGTGCATTAAAAATAAAATATA [GTGCAC_site9956]	10.4
AAAATTAGATTATGCACACACACTTAAAAATAATAA [CACACA_site1975]	10.1
AAATAAATCTTATGCACACAAATAATTAATTAAACA [CACACA_site1693]	10.7
TAAATAATAATAAATGTGCACAGGTATTAACAAAAA [GTGCAC_site9988]	10.6
ATTTTACATATTTGCACACATATATTTATATACATA [CACACA_site854]	10.6
ATCTTTCATCTACCAAGTACAAATTACTTTTTTTTT [XGTACX_site7001]	6.79
ATGTGCACATGTAGAAGTACTTTTTCTTAAAATACT [XGTACX_site8341]	10.9
ATTATGCACAGACACACACACACACTACTAAAAAAT [CACACA_site7252]	11.1
ATGTATGTATAATATACACACTCACAAGCATTCAAA [CACACA_site4306]	6.75
AAAATGTATTCTCTCATGCACACTTTCTTTAAGGGA [CACACA_site2196]	8.5
TTTTCATATTATAGTGCACACAAAAATATATATATG [CACACA_site8929]	10.3
TCAATTAGACGAAAATGTACATATGTATATATTTTT [XGTACX_site5027]	6.25

Sequence	gcPBM binding intensity (ln)
TAATGTATTATATTTTGTTTTCTTCCACCAAAAAAA [XGTACX_negctrl_site64]	6.41
ATTTTTTAAAAAGTAACACACACTCTTATAAATAAC [CACACA_site7668]	6.7
TTTATTTTATCATTTGCACACGCACCCAGACATAAA [CACACA_site4347]	10.6
GTTTACATCATTCTGGTGCAAAAAAAAAAAAAAATA	10.5
GAATGTCTAATTTTGATGCACACTTTTGTGCAATTA [CACACA_site2902]	11.1
TTTTTTATTGTGATACGTATATTATTTTATGATTAA [GTGCAC_negctrl_site202]	6.82
AGCACGCACAGACACACACACATATTTATATTTATA [CACACA_site6291]	7.62
ATATATATATATATAGTGCACATTTATATAATTATT	10
TTTTTTTTTATTATCATGCACACATTTTTTTTTTTT [CACACA_site2254]	9.1
CATATTTATAAATATAAACACACAACATTATATGCA [CACACA_site9065]	6.82
TTGTTTTTCTTTGAATGTACTTAATGATTTCCAATT [XGTACX_site2499]	6.44
TTAATACATATATATATATTATATATATATATATAT [TGCATGCA_negctrl_site177]	8.89
AAATATTTTTTAATGTGTACATAGAACATATATATA [XGTACX_site3136]	6.59
ATGTGCACATATAAAAGTACACGCACATATATATAT [XGTACX_site1238]	11
AAAAAAAAAAAACACACACACACACCCAAATATATA [CACACA_site150]	6.84
TTGATGTATACAATGTAGATTATTTAATATTTCAAT [GTGCAC_negctrl_site203]	6.12
TGGAGGTCAGTTCACAGTACCCAGGAAATCTACGGA [XGTACX_site1995]	5.93
TGTGCACATAATTAGTGTACATTTTTTATTTAGACA [XGTACX_site317]	10.1
AATAATTTTTTAAACACACACACATATATATATATA [CACACA_site95]	9.08
GTATATCACACATTTGCATGTTGTCAATAGTTTATC [TGCATGCA_site134]	6.93
CACATATACTTCTGTGCACACGAATATTTTTCTTCT [CACACA_site1408]	11.2
AATGTCATGATACATACACACACATACACATACACA [CACACA_site8665]	6.98
AGGCCTTTTAGTATTTCACACACGTAAATGTGTATA [CACACA_site8284]	6.43
AAAATTTAATATAATGCACACATAAAAAAAAATTCA [CACACA_site8640]	9.79

Sequence	gcPBM binding intensity (ln)
AAATCAAACTTTGGTGTGCACAAATATATACATATA [GTGCAC_site9986]	11
ACATTCTGATGGTGATTATTAATTATTACAAAAATT [CACACA_negctrl_site283]	6.01
TGTAGAAATGGGTGCACACACATATATAATATATAT [CACACA_site2507]	10.7
AATACAAAAAAAGGTACACACATAATATATTTATTA [CACACA_site2628]	6.46
TATACATATGAAAATACACACATACATACAGATATA [CACACA_site5002]	6.64
AAATTAATACATTATTGTACTTTTCATGTGCAGAAA [XGTACX_site8284]	8.11
GTAGACTGAAACCACACACACATATATATATATATT [CACACA_site605]	6.93
ACAAAACTTTTAAGAACACACAAAAATGTACTATCG [CACACA_site7245]	6.17
GTATGTGTATGTGTATGTACATATGTATGTATAAAA [XGTACX_site8191]	8.13
AAATATTACATTTGTTAAATAATATGTTATACATAA [XGTACX_negctrl_site484]	5.89
AAAAAAATAGTCTTCTTGCACTTTTTAATTTATTTT	6.7
ATATCTTATAATACGGTGCACTTGACATGAACAACT [GTGCAC_site9987]	10.3
ATAAACAAAAAAAAAAAATATATCAATATATATATA [CACACA_negctrl_site299]	8.7
GATAATAATAAACAACCACACACAAAAAAACAAAAA [CACACA_site9074]	7.01
TTCTGTATATAGTGTGCACACAATTAAAAAAAAAAA [CACACA_site8400]	10.8
TTTATTATACAAAATTGTACTTTATAATTTTATGTA [XGTACX_site5846]	6.31
TTTTAATTATATTATGCACACACAATTGGAAAAAAA [CACACA_site8598]	10.2
AAAAAAAATTAATTAGTGCAAAATATATACAAAATA [GTGCAC_site9762]	10.4
ATCAAACAAAAAATAAAAAAATGCGACATGTGTACA [TGCATGCA_negctrl_site164]	7.34
TTTATATATAAATATATATATATATATATATATATA [TGCATGCA_negctrl_site121]	9.28
TATATATATATATATGTGCACATTTTATTAAAATGT	10.2
ATATATGCATATTATACACACATATGTATATACATT [CACACA_site965]	7.81
ATTTTAAATTTATCTGTGCACAGTATTATATAAGCA [GTGCAC_site9806]	10.8
TTTTATAATATTTAAAGTACATTCTAAAAATATAAT [XGTACX_site8033]	6.01

Sequence	gcPBM binding intensity (ln)
ATAATATTATACTTTGCACACATCTGAAATGACATA [CACACA_site3952]	10.4
GATTCATCTAAACACCGTACATATTATATATATATA [XGTACX_site6030]	8.65
TGTAGAAATGGGTGCACACACATATAAAATCTATAT [CACACA_site7224]	10.4
TTAATTATCCATTTTGCACACATTTTAAAACATGAA [CACACA_site189]	10.7
CAACATTAATATAAAGCACACATATATATAATATAT [CACACA_site8064]	6.39
TTATAAAATGGGCAAACACACACAAAAAAAAGATAT [CACACA_site8476]	7.42
AAAGTAAATTTAAGCACACACAACGAATTTTTATAC [CACACA_site1959]	6.84
TCTTTCTTATTTTAATGATATTTATTCATTCCAGTT [CACACA_negctrl_site1679]	6.52
TGTTTATCATATTTGTGTCCTCATTTTTTAGTATCA [XGTACX_site947]	6.62
TTTTTTTTTTTTTTGTGTACTAATATTATAAATTTT [XGTACX_site4405]	6.44
ATTTATTTATACAAAGTGCAATATTTTGTTAAAGTC [GTGCAC_site9618]	8.15
ACAACAAAAATAAGCACACACAAATATACATACATA [CACACA_site7664]	6.55
ATTATGAAATATCGTGCACACACGAATAATATAAGA [CACACA_site1294]	9.49
TCCTTTTTTTTTTATGCACACACAATTATACATTCC [CACACA_site9287]	10.5
ACATTAAAAAATTGTTTGCACTATATAAAATATTAA [GTGCAC_site9728]	8.82
TTTTGAAGTAATACATGTACTTAAATTACTAAAAAA [XGTACX_site1955]	6.04
AAAATCTAATATAATGCACACATAAAAAAAAATCAA [CACACA_site9211]	9.65
ATAATAATATTATTTTGTACATATGTGCTTATTTAT [XGTACX_site5540]	7.11
ACATTAAGACACATTGCACACGTGCACCCATAGAAA [CACACA_site8029]	10.5
TGTAATATATGTATTGCACACCTATAACCATTATTT [CACACA_site8422]	9.86
AGTGCATAATATTTATGTACGTATCACATATATTTT [XGTACX_site5166]	10.7
TTTTTATTACATAATTAAAAAAAATAATAAAATAAA [XGTACX_negctrl_site249]	6.03
